# Data: the supplement of paper PMC6555819
# What was measured:
# Test in all cases: PBM binding z-score (relative to random genomic background probes); higher = stronger binding; sequences stand for … in GC…GCGATTGACAGCGTAGAATGAAGG
# [1] = tested on: FXR:RXRa (NR concentration 270 nM, RXRa partner concentration 90 nM)
# In short: (§1)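 Ligand-free nuclear receptor dimers were applied to custom Agilent 4×180K protein-binding microarrays whose double-stranded probes carried direct-repeat seeds, single-nucleotide variants, half-site ablations and random human genomic background sequences in 34-nt variable regions. Incubation lasted 1 h. Binding z-scores were computed against the random background probes from regression-normalized fluorescence.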
# [2] = tested on: LXRa:RXRa (NR concentration 270 nM, RXRa partner concentration 90 nM)
# In short: as §1
# [3] = tested on: LXRa homodimer (NR concentration 270 nM)
# In short: as §1
# [4] = tested on: LXRb:RXRa (NR concentration 270 nM, RXRa partner concentration 90 nM)
# In short: as §1
# [5] = tested on: LXRb homodimer (NR concentration 270 nM)
# In short: as §1
# [6] = tested on: PPARa:RXRa (NR concentration 270 nM, RXRa partner concentration 90 nM)
# In short: as §1
# [7] = tested on: PPARg:RXRa (NR concentration 180 nM, RXRa partner concentration 90 nM)
# In short: as §1
# [8] = tested on: PPARg:RXRa 270nM:90nM, anti-RXR (NR concentration 270 nM, RXRa partner concentration 90 nM)
# In short: as §1
# [9] = tested on: PPARg:RXRa 30nM:10nM, anti-RXR (NR concentration 30 nM, RXRa partner concentration 10 nM)
# In short: as §1
# [10] = tested on: PPARg:RXRa 90nM:30nM, anti-RXR (NR concentration 90 nM, RXRa partner concentration 30 nM)
# In short: as §1
Sequence,PBM binding z-score [1],PBM binding z-score [2],PBM binding z-score [3],PBM binding z-score [4],PBM binding z-score [5],PBM binding z-score [6],PBM binding z-score [7],PBM binding z-score [8],PBM binding z-score [9],PBM binding z-score [10]
TCATGTAGGTAAACAGGTGAAAGTCCGTAAGTTA,0.441,0.537,-0.185,0.487,-0.709,2.46,3.06,3.74,3.38,3.64
CGTCCAAGGTCAAAGGTCAGTGAGGAGATGACGG,8.06,7.01,4.05,6.21,1.86,7.08,10.8,8.98,8.09,9.57
ATATGTAGGTTAGCTGGGGTCACTCAGACTAGGC,4.47,5.35,1.4,4.08,1.05,5.03,5.15,5.18,2.81,4.46
GTACCAAGGTGAATAGGTCGTAGATGAGTAGGCG,0.946,0.897,-0.305,0.416,-0.297,2.39,1.82,2.02,0.602,1.25
AATACAGGGTCATCGTAGGCCCGAGTACGCACAG,6.78,5.81,2.32,3.99,0.935,5.82,6.57,6.13,2.54,5.01
GCGACTGGGGCAAACCAGGTTACCATAAGGTTGG,0.393,0.174,-0.329,0.0865,-0.736,1.37,1.43,1.51,-0.386,0.602
ACAGACAGGTGAGTGAAGGTTACTCAGCTGGACG,0.506,0.708,-0.297,-0.125,-0.739,0.764,0.848,0.505,-0.0853,0.0538
CCTGCTAGGTCATGGACAGCTAATCTACAGTATG,3.61,2.77,-0.434,1.75,-0.251,3.61,2.53,2.8,0.906,1.75
TGAATGAGGTTACAAGATCAGGGAACGTTGCAAA,1.8,1.28,-0.302,1.34,-0.31,3.09,2.14,2.54,1.05,1.65
ATATGTAGGTTAGCTGGGGACATTCAGACTAGGC,1.86,1.8,0.679,1.14,0.544,2.64,3.46,2.89,1.12,2.16
ACTAGCAGGCCACGTTTGGGTCACTCAAACAAAG,0.331,0.116,-0.479,0.601,-0.41,1.42,0.444,0.355,-0.448,-0.155
CGAACTGGGTCAAGGACAGTGAATCTCCGCACGC,2.51,1.36,-0.258,1.24,-0.484,4.39,6.95,6.03,2.89,5.37
TCTAGCAGGCCAGAGGGTCACTCAGGAGGTACGG,1.25,1.15,-0.544,0.792,-1.23,2.35,1.43,2.66,2,2.55
CCTGATAGGTCAATGGTCAGCTAAAGCAGCTCGC,5.01,3.98,0.776,2.92,0.415,4.48,4.56,4.96,2.53,4.35
TGAATGAGCTTAAAGATCAGGGAACGTGGCGTCG,-0.0785,-0.405,-0.642,-0.65,-0.626,-0.428,0.39,0.417,-0.0177,0.152
ATATGTAGGTTAGTTGGGGTCATTCAGACTAGGC,5,6.61,5.82,5.76,1.94,5.47,5.44,5.32,2.72,4.54
TAGCCTAGGTCATGGGCCATTATACCACGCGAAC,4.64,3.37,0.43,2.95,0.468,4.24,4.34,4.26,1.44,2.97
AGAATGAGGTTATACGTAGATCCGGGAAGAAAGT,1.84,1.4,-0.0656,1.27,-0.0516,3.09,1.65,2.1,0.93,1.68
TCTAGTTGGTCTCGGAGGTCACACACGACGGGTA,2.68,3,2.28,3.18,0.844,3.52,1.68,3.05,3.33,3.13
AATACAGCGTCACTAGGCCAGAGTAGGTACGAAT,-0.287,-0.499,-0.588,-0.808,-0.279,0.0154,0.87,0.513,0.103,0.0712
ACTCGGAGGACAAAGTTCAGAGCTACGCCAGTGA,1.48,1.83,1.79,0.868,-0.232,2.82,4.04,5.27,3.37,5.49
TGTCAAAGTTCAAAGGTAATGTAAGTATCCACAC,7.19,6.2,4.51,4.31,1.91,5.66,8.55,7.39,5.63,7.6
ATCTCTAGGTAACGAAGTTCAGTGAATGCCGAAC,0.145,0.276,0.427,0.411,0.414,0.915,0.812,1.02,0.0863,0.766
